Data on 95 compounds can be found in PubChem BioAssay AID488862 (Broad Institute, 2010).

Each structure is given as a SMILES string. The whole screen tested about 340,000 compounds, of which about 1,200 (0.35%) were called active. What follows is part of a selection rich in actives, with near analogues and random picks from the rest. A number with no mark means an inactive call. No stated cut-off is given here; in the data, active means inhibition above about 52%; inactive means the rest.

A short description of the assay: suppresses PrP 5' UTR mRNA reporter expression (AID 488862). Further: 0 = median of the neutral control wells. The note with it: cell-based PrP 5' UTR mRNA reporter, plate reader; active compounds read high; concentration not given here.
`COc1ccc(C(=O)Nc2cccc(NC(=O)c3ccc(OC)cc3OC)n2)c(OC)c1`: the inhibition (usually the drop in the measured response relative to a control, in per cent) is -7.03%.

Regarding `Cc1ccc(-c2cccc([C@H]3[C@@H]4C=CC[C@@H](C)[C@@H]4C(=O)N3Cc3ccccc3)c2)cc1`, the inhibition is 61.8% (active).

Regarding `Nc1ccc([N+](=O)[O-])cc1`, the inhibition is 3.7%.

As for `CCCCSCCCNC(=O)C1CCC(CNS(=O)(=O)c2ccc(NC(C)=O)cc2)CC1` (stereo not given), the inhibition was -21.5%.

Turning to `C/C(=N\NC(=O)c1ccc2ccccc2c1)c1cccnc1`, the inhibition was -12.7%.

For `O=C(c1cccs1)n1nc(NCc2ccccc2)nc1NCc1ccccc1`, the inhibition was -11.8%.

For `O=C(Nc1ccc2c(c1)OCCO2)C1CCCC1`, the inhibition was 56.5% (active).

On to `O=C1C(=O)N(c2ccccc2)C(c2ccccc2)C1c1ccccc1` (stereo not given), for which the inhibition was -4.98%.

Turning to `COc1cc2c(cc1OC)CN(C(=O)c1cc(=O)c3ccccc3o1)CC2`, the inhibition was -36.4%.

Regarding `Cc1noc(C)c1S(=O)(=O)Nc1ccc(C(=O)N2CCN(c3ccc(F)cc3)CC2)cc1`, the inhibition was 44.2%.

Regarding `COc1cc(SC)ccc1C(=O)N(Cc1ccccc1)c1ccccc1`, the inhibition was -4.63%.

As to `COc1cccc2c1OCC1COc3c(c(=O)n(C)c(=O)n3C)C21` (stereo not given), the inhibition was -23.4%.

Consider `CCCC(=O)n1nc(NCc2ccc(OC)cc2)nc1NCc1ccc(OC)cc1`, for which the inhibition is -14.7%.

Take `Cc1cc(C)c(SCCc2ccncc2)c(C)c1`: the inhibition was -26.1%.

For the compound `CCOC(=O)N1CCC(N2Cc3cccc(C(=O)Nc4c(C)cccc4CC)c3C2=O)CC1`, the inhibition was -4.9%.

As for `COc1ccc(C2=Nn3c(nnc3-c3ccccc3OC)SC2)cc1OC1CCCC1`, the inhibition is 63.8% (active).

For `CCOc1ccc(CN(Cc2ccco2)C(c2cccs2)c2nnnn2C(C)(C)C)cc1` (stereo not given), the inhibition is -13.3%.

On to `Cc1ccc(S(=O)(=O)N(C)CC(=O)N2CCc3ccccc32)cc1`, for which the inhibition is -9.45%.

With `CC1O[C@@H](OC2C(O)C(C)O[C@H](OC(=O)[C@]34CCC(C)(C)C[C@H]3C3=CCC5[C@@]6(C)CC(O)C(O[C@@H]7OC(CO)C(O)[C@@H](O)[C@@H]7O)[C@@](C)(C(=O)O)C6CC[C@@]5(C)[C@]3(CO)CC4)C2O[C@H]2OC(C)[C@@H](O[C@@H]3OCC(O[C@@H]4OC(CO)C(O)[C@H](O)C4O)[C@@H](O)[C@@H]3O)[C@H](O)C2O)C(O)C(O)C1O` (stereo not given in full), the inhibition is -19.6%.

Turning to `O=[N+]([O-])c1ccc(C=NN=Cc2ccc([N+](=O)[O-])cc2)cc1`, the inhibition is -32.5%.

For `Cn1c(Cc2cccs2)nnc1SCC(=O)Nc1ccccc1`, the inhibition is -26.4%.

As to `CCCOC(=O)c1[nH]c2c(c1C)C(=O)CC(c1cccs1)C2` (stereo not given), the inhibition was 60.4% (active).

Take `COc1cccc(NC(=O)N2CCCC2C(=O)NC2CCCCC2)c1` (stereo not given): the inhibition is -31.7%.

Take `Cc1cc(C)nc(/N=C2\NC(=O)CC(C(=O)O)N2c2ccc(Cl)cc2Cl)n1` (stereo not given): the inhibition is -13.6%.

Regarding `CCOc1ccc2sc(NS(=O)(=O)c3ccc(N)cc3)nc2c1`, the inhibition was -14.4%.

Regarding `CSc1nc(-c2ccccc2)nc(C(Cl)Cl)n1`, the inhibition is 86.3% (active).

As to `CC(NC(=O)c1cccc2ccccc12)c1ccc2c(c1)CCCC2` (stereo not given), the inhibition is -15.9%.

Consider `Oc1ccc(N2CCN(C(=S)NCc3ccccc3)CC2)cc1`, for which the inhibition was 87.9% (active).

Regarding `CC1CCCCN1CCCNc1ccc(C(CC(N)=O)NC(=O)c2ccccc2)cc1[N+](=O)[O-]` (stereo not given), the inhibition was -27.6%.

Take `CCCc1ccc(OCC(O)CN2CCN(C(=O)OCC)CC2)cc1` (stereo not given): the inhibition was -12.3%.

Turning to `CCn1c(=O)c(=O)[nH]c2c(=O)oc3ccc(S(=O)(=O)Nc4ccc(OC)cc4)cc3c21`, the inhibition was 69% (active).

For the compound `CC(C)C(C)NC(=O)COc1nc2ccccc2nc1N(C)C1CCCCC1` (stereo not given), the inhibition was -28.4%.

For the compound `CCCNC(=O)C1CC(=O)N(c2ccc(OCC(=O)Nc3cccc(C)c3C)cc2)C1` (stereo not given), the inhibition is -2.71%.

Turning to `Cc1cc(Nc2ccccc2)n(C(=O)c2ccc(N)cc2)n1`, the inhibition was 67.9% (active).

In the case of `CC(=O)Nc1ccc(NC(=O)CSc2nnc(COc3ccccc3C)n2CC2CCCO2)cc1` (stereo not given), the inhibition was -3.51%.

Take `Cc1ccsc1C(=O)OCC(=O)c1cc(C)n(CC2CCCO2)c1C` (stereo not given): the inhibition is 78.7% (active).

In the case of `COCC(C)n1c(C)cc(C(=O)CSc2cc(C)c3ccccc3n2)c1C` (stereo not given), the inhibition was -11.2%.

As for `COC1C(O)C(C)OC(OC2CCC3(C=O)C(CCC4C3CCC3(C)C(C5=CC(=O)OC5)CCC43O)C2)C1O` (stereo not given), the inhibition is 89.8% (active).

On to `O=C(c1ccc(Cl)nc1)N1CCN(S(=O)(=O)c2ccc3c(c2)OCCO3)CC1`, for which the inhibition is -18.9%.

Regarding `O=C(C1=C[C@H](c2ccc(C(F)(F)F)cc2)C[C@H](OCc2ccc(CO)cc2)O1)N1CCN(Cc2ccccc2)CC1`, the inhibition was -14.3%.

In the case of `CC(C)(C)c1ccc(OC(=O)N2CCCCC2)cc1`, the inhibition is -72.8%.

With `O=C(CCn1c(=O)oc2ccccc21)Nc1ccon1`, the inhibition is -14.3%.

For the compound `Cc1cc(C(=O)CCC(=O)NNC(=O)c2ccccc2O)c(C)s1`, the inhibition was 4.28%.

For `C/C(=N/NC(=O)CN1CCN(S(=O)(=O)c2ccc(Br)cc2)CC1)c1ccncc1`, the inhibition is -9.51%.

For `NC(=O)c1ccc(NC(=O)COC(=O)c2ccc([N+](=O)[O-])cc2)cc1`, the inhibition was 61.8% (active).

On to `CCOc1ccc(N/C=C/C(=O)c2cc(OC)c(OC)c(OC)c2)cc1`, for which the inhibition is -105%.

On to `O=C1[C@@H](c2ccccc2)[C@@H](c2ccccc2)N1c1cccnc1`, for which the inhibition is 59.7% (active).

Consider `COc1ccccc1C1C2=C(COC2=O)Nc2cc3c(cc21)OCO3` (stereo not given), for which the inhibition was 65.7% (active).

On to `O=C(O)c1cccnc1NC1CCCC1`, for which the inhibition was -17.1%.

On to `NC(=O)CC(NC(=O)Cc1ccc(Br)cc1)c1ccc(NC2CC3CCC2C3)c([N+](=O)[O-])c1` (stereo not given), for which the inhibition is -22.9%.

For the compound `c1ccc(-n2ncc(-c3nn[nH]n3)n2)cc1`, the inhibition is -12.7%.

Take `Cc1noc(C)c1COC(=O)Cn1c(C)nc2ccccc21`: the inhibition was -15.5%.

As to `COc1ccc(OC)c(Cc2nnc(CCC(=O)NC3CCCC3)o2)c1`, the inhibition is 0.259%.

In the case of `Cc1ccc(CCC(=O)Nc2ncc(Cc3cc(Cl)ccc3Cl)s2)o1`, the inhibition is 78% (active).

In the case of `CC(=NCc1ccco1)c1c(C(F)(F)F)[nH]n(-c2nc3ccccc3s2)c1=O`, the inhibition is 0.0675%.

Regarding `CCc1cc2c(N3CCN(c4nnc(CC)s4)CC3)ncnc2s1`, the inhibition was 2.26%.

For `COc1cccc2c1C(=O)c1c(O)c3c(c(O)c1C2=O)CC(O)(C(C)=NNC(=O)c1ccc(Cl)c(Cl)c1)CC3OC1CC(N)C(O)C(C)O1` (stereo not given), the inhibition was 81% (active).

With `O=S(=O)(c1ccc(Br)cc1)c1nc(-c2ccccc2)oc1N1CCOCC1`, the inhibition is -6.56%.

With `CC[n+]1c(C)n(-c2ccccc2)c2ccc(NC(C)=O)cc21`, the inhibition is -45%.

Consider `COc1ccc(C(=O)C2CCCN(C(=O)c3cnsn3)C2)c(C)c1` (stereo not given), for which the inhibition was -10.1%.

`COc1ccc(Cl)cc1NC(=O)[C@@H]1CCCN1C(=O)c1cccs1`: the inhibition was -9.55%.

For the compound `Oc1ccccc1N1CCN(C(=S)NCc2ccccc2)CC1`, the inhibition is -14.6%.

For `O=C(c1ccc2c(c1)C(=O)N(Cc1ccncc1)C2=O)N1CCN(S(=O)(=O)c2ccc(OC(F)(F)F)cc2)CC1`, the inhibition was -12.7%.

On to `O=C(Nc1ccc(Br)cn1)C1CCN(S(=O)(=O)c2cccs2)CC1`, for which the inhibition is -7.76%.

Consider `COC(=O)C(C)Sc1ccc2nnc(-c3cccc(F)c3)n2n1` (stereo not given), for which the inhibition was -8.06%.

Regarding `CCCCN(C(=O)CCNC(=O)NC12CC3CC(CC(C3)C1)C2)c1c(N)n(CCCC)c(=O)[nH]c1=O`, the inhibition was 9.19%.

Turning to `CCN1CCN(c2nc(Nc3cc(OC)ccc3OC)nc(Nc3cc(OC)ccc3OC)n2)CC1`, the inhibition is -23.7%.

Take `Cc1nonc1C(=O)N/N=C/c1ccc(O)cc1`: the inhibition is -28.8%.

`COc1ccccc1CNC(=O)CSc1nc(=O)n(Cc2ccncc2)c2c1CCC2`: the inhibition was 10.7%.

Turning to `COc1ccccc1Nc1nnc(SC(C)C(=O)NC2CC2)s1` (stereo not given), the inhibition was 2.27%.

Take `COc1ccc(C23NCCN2C(=O)c2ccccc23)cc1` (stereo not given): the inhibition was -5.86%.

As to `CCn1c(SCC(=O)NC2CC2)nnc1-c1ccccc1OC`, the inhibition was 3.39%.

With `CC1(C)C[C@H]2C3=CCC4[C@@]5(C)CC[C@H](O)[C@](C)(CO)C5CC[C@@]4(C)[C@]3(C)C[C@@H](O)[C@@]2(CO)[C@@H](O)[C@@H]1O` (stereo not given in full), the inhibition was -7.8%.

As to `Cc1ccc(S(=O)(=O)Nc2nc3ccccc3s2)cc1[N+](=O)[O-]`, the inhibition is 57.4% (active).

In the case of `COc1cccc(CN(C)C(=O)CC23CC4CC(CC(C4)C2)C3)c1OC`, the inhibition was -23.4%.

As for `COc1ccc(N(C(=O)c2ccc(C)cc2)S(=O)(=O)c2cccs2)cc1`, the inhibition is -6.19%.

As for `CCN(CCn1cccn1)C(=O)CC1C(=O)NCCN1Cc1cccc(OC)c1OC` (stereo not given), the inhibition was -9.29%.

Turning to `Cc1ccc(OCCOCCOc2ccc(Br)cc2/C=N\NC(=O)c2ccncc2)cc1`, the inhibition is -18.1%.

On to `CCOc1ccc(N/C=C/C(=O)c2ccccc2)cc1`, for which the inhibition was -1.68%.

In the case of `COc1ccc(S(=O)(=O)Nc2ccc3oc(C)c(C(C)=O)c3c2)cc1`, the inhibition is -20.1%.

For the compound `N#Cc1nc(N)nc(N(c2ccccc2)c2ccccc2)n1`, the inhibition is -20.2%.

For the compound `CC(C)C(NC(=O)OCc1ccccc1)C(=O)OCC(=O)N1C(C)CCCC1C` (stereo not given), the inhibition was -20.8%.

As for `CSc1nc(N(C)NC(=O)c2cccc(C)c2)c2ccccc2n1`, the inhibition was 30.9%.

`O=C(Nc1ccc2c(c1)OCCO2)c1ccoc1`: the inhibition was -45.1%.

As to `CN=C1SC(C(=O)O)CC(=O)N1C` (stereo not given), the inhibition is -12.6%.

Turning to `Cn1c(SCC(=O)NC2CCCCC2)nnc1-c1cc2ccccc2o1`, the inhibition is -18.5%.

As to `CN(C)C(=S)N=c1ssc(=S)n1Cc1ccco1`, the inhibition was 13.6%.

Turning to `Cn1c(CC(=O)NNC(=O)c2ccccc2F)nc2ccccc21`, the inhibition is -14.3%.

In the case of `Cc1ccc(-c2cn3cc(C)ccc3n2)cc1`, the inhibition is 85.2% (active).

`CCC(C)(O)C(=O)OC1C(=O)OC2CC3C(C)=CC(=O)C(O)C3(C)C3C4(O)OCC23C1C(C)C4O` (stereo not given): the inhibition is 78.9% (active).

On to `CCOc1cc(NC(=O)CCl)c(OCC)cc1NC(C)=O`, for which the inhibition was -34.2%.

Take `O=C(CSC1c2ccccc2-c2ccccc21)N/N=C/c1ccccc1`: the inhibition is 9.76%.

`Cc1ccc(C(=O)N/C(=C\c2ccc(F)cc2)C(=O)NCCN2CCOCC2)cc1`: the inhibition was -18.5%.

Take `Cc1cc(NC(=O)Nc2ccc(Cl)cc2)n(-c2ccccc2)n1`: the inhibition was -39.6%.

With `O=C(C(=O)N1CCc2ccccc2C1)c1c[nH]c2ccccc12`, the inhibition was -13.2%.
